The first assay deals with Hexose transporter 1 (Plasmodium falciparum) (UniProt O97467). In words: ST_JUDE_LEISH: Cytotoxicity at 2uM final concentration against transgenic Leishmania Mexicana promastigotes LmPfHT that are glucose transport deficient and complemented with the Plasmodium falciparum hexose transporter. Activity is measured by DNA content using SYBR green in vitro. The class given is functional.
`COc1ccc2nccc([C@@H](O)CN3CCC(NC(=O)/C=C/c4cc(F)cc(NC(C)=O)c4)CC3)c2c1`: the inhibition amounted to 2.3%.

In the case of `OCCn1c(CNCCCNc2nc3ccccc3[nH]2)cc2c(Cl)cc(Cl)cc21`, the inhibition was 88.2%.

On to `CCC(CC)N1C(=O)C(c2ccccc2)(c2ccccc2)N=C1N`, for which the inhibition is 3.51%.

Consider `Cc1cc(N(C)CCCN(C)C)nc(Nc2ccc(Cl)cc2)n1`, for which the inhibition amounted to 1.73%.

As to `Cc1ccc(Nc2nc3cc(Nc4ccnc(Nc5cccc(CS(C)(=O)=O)c5)n4)ccc3o2)cc1`, the inhibition was found to be 2.49%.

Turning to `CCN(CCCN1CCCCC1)c1cc(C)nc(Nc2ccc(C)cc2Cl)n1`, the inhibition amounted to 7.68%.

As for `CNCc1ccc(-c2ccc3ccnc(N)c3c2)cc1`, the inhibition was 5.56%.

`O=c1cc(NCCCCNCc2ccc(Br)c(Br)c2)[nH]c2ccccc12`: the inhibition turned out to be 0.5%.

As to `CCCCCCc1cnc2nc(N)nc(N)c2c1C`, the inhibition was determined as 10%.

As to `COC(=O)c1cccc(CNCc2ccc(-c3ccc(-c4nc5cc(F)ccc5[nH]4)s3)cc2)c1`, the inhibition came out at 0.36%.

On to `c1ccc(CCNc2ccnc(Nc3ccc4[nH]nnc4c3)n2)cc1`, for which the inhibition was 13.9%.

As for `COc1cc(F)c2nccc([C@@H](O)CN3CCC(NCc4cc5c(cc4F)OCCO5)CC3)c2c1`, the inhibition worked out at 0.69%.

Take `CN1CCN(c2ccnc3ccc(NC(=O)Nc4ccc(Cl)cc4)cc23)CC1`: the inhibition is -0.83%.

For the compound `CCOC(=O)CCCc1cc(NC2CCN(C)CC2)nc(Nc2ccc(C)cc2)n1`, the inhibition came to 0.71%.

For the compound `CN(C)CCCOc1ccc(-c2csc(NC(=N)NCc3ccccc3)n2)cc1`, the inhibition worked out at 6.08%.

`CCc1ccc2nc(-c3ccc(F)cc3)nc(SCC(=O)Nc3sc(C)c(C)c3C#N)c2c1`: the inhibition came out at 7.28%.

With `CN1CCCN(c2ccnc3cc4c(cc23)N(C(=O)c2ccc(Cl)cc2)CC4)CC1`, the inhibition is 12.5%.

`O=C(Nc1cccc(-c2nn3ccccc3c2-c2ccnc(Nc3ccccc3)n2)c1)c1cc(F)ccc1F`: the inhibition came out at 2.05%.

On to `CCOc1ccc(C(=O)Nc2nonc2-c2ccc(OC)c(OC)c2)cc1`, for which the inhibition turned out to be 1.82%.

Regarding `CC1CCCN(C(=O)c2cc(-c3ccccn3)nc3c(Cl)cccc23)C1` (stereo not given), the inhibition was determined as 1.26%.

As for `CN(C)Cc1ccc(-c2ccc3c(Nc4ccc(Cl)cc4F)ccnc3c2)o1`, the inhibition was -1.56%.

With `COc1ccc(CNCc2cccc(-c3cccc(-c4nc5ccccc5[nH]4)c3)c2)cc1`, the inhibition came out at 4.28%.

For the compound `CCCCCN1CCC(NS(=O)(=O)c2cccc(C(=O)Nc3ccc(Cl)cc3)c2)CC1`, the inhibition is 1.63%.

Turning to `COc1cc(CCNCC(O)c2ccc([N+](=O)[O-])c(OCc3ccccc3)c2)cc(OC)c1OC` (stereo not given), the inhibition came out at 1.28%.

As to `O=C(Nc1cc(C(F)(F)F)ccc1Cl)c1ccc(Cn2cc(Br)cn2)cc1`, the inhibition is 0.15%.

On to `COc1ccc(NC(=O)Nc2ccc(-c3ccccc3)cc2Cl)cc1N1CCN(C)CC1`, for which the inhibition is 11.8%.

Turning to `CCC1(CC)NC(N)=NC(=N)N1OCc1ccc(Cl)c(Cl)c1`, the inhibition stood at 3.75%.

Regarding `COc1ccc(-c2ccc(NC(=O)c3cccc(F)c3)cc2)cc1CNC(C)C`, the inhibition was -0.6%.

As to `CCCCCCCc1c(C)nc2c(OC)cccc2c1O`, the inhibition turned out to be 8.11%.

For the compound `O=C(CSc1nc2ccccc2c(=O)n1CC1CCCO1)Nc1cc(C(F)(F)F)ccc1Cl` (stereo not given), the inhibition is 9.45%.

Take `O=C(C=Cc1ccc(F)cc1)N1CCN(S(=O)(=O)c2ccc(Cl)cc2)CC1`: the inhibition was -1.62%.

For `COc1ccc2c(c1)C(C)(CCCN(C)C)C(=O)N2C` (stereo not given), the inhibition was 1.36%.

As for `O=C(Nc1cccc(-c2ccc(-c3nc4ccccc4[nH]3)cc2)c1)c1csnn1`, the inhibition was found to be 1.58%.

`CN(C)CCNc1ncnc2c1[nH]c1ccc(Br)cc12`: the inhibition was 4.67%.

On to `CCCN(Cc1nnc(-c2ccco2)o1)C(=O)C1CCCN(C(=O)c2ccc(Cl)cc2)C1` (stereo not given), for which the inhibition stood at 0.73%.

`CCOc1cc(C(=O)NCCN2CCCCC2)ccc1-c1nc2cc(Cl)ccc2[nH]1`: the inhibition is 1.42%.

For `O=C(NCCN1CCOCC1)c1ccc(N2CCC(Oc3ccc4ccccc4c3)CC2)nc1`, the inhibition was 6.04%.

Turning to `COc1ccc(NC(=O)/C=C/c2ccc(-c3ccccc3)cc2)cc1N1CCN(C)CC1`, the inhibition stood at 3.25%.

As for `COc1ccc2c(ccc3c2ncc2c(=O)n(-c4ccccc4)[nH]c23)c1`, the inhibition was -1.2%.

In the case of `O=C(Nc1ccc(-c2nc3ccccc3[nH]2)cc1)c1ccc(S(=O)(=O)N2CCCCC2)cc1`, the inhibition was 4.17%.

The target of the next assay is Glucose transporter (Leishmania mexicana) (UniProt O61059). In words: ST_JUDE_LEISH: Cytotoxicity at 2uM final concentration against transgenic Leishmania Mexicana promastigotes LmGT2 that are glucose transport deficient and complemented with the L. Mexicana glucose transporter 2. Activity is measured by DNA content using SYBR green in vitro. The class given is functional.
On to `COc1ccc2nccc([C@@H](O)CN3CCC(NC(=O)/C=C/c4cc(F)cc(NC(C)=O)c4)CC3)c2c1`, for which the inhibition is -3.44%.

For `OCCn1c(CNCCCNc2nc3ccccc3[nH]2)cc2c(Cl)cc(Cl)cc21`, the inhibition was 80.5%.

Take `CCC(CC)N1C(=O)C(c2ccccc2)(c2ccccc2)N=C1N`: the inhibition was 1.61%.

As for `Cc1cc(N(C)CCCN(C)C)nc(Nc2ccc(Cl)cc2)n1`, the inhibition is -0.32%.

With `Cc1ccc(Nc2nc3cc(Nc4ccnc(Nc5cccc(CS(C)(=O)=O)c5)n4)ccc3o2)cc1`, the inhibition stood at 0.38%.

Turning to `CCN(CCCN1CCCCC1)c1cc(C)nc(Nc2ccc(C)cc2Cl)n1`, the inhibition stood at 7.34%.

On to `CNCc1ccc(-c2ccc3ccnc(N)c3c2)cc1`, for which the inhibition was determined as 3.23%.

In the case of `O=c1cc(NCCCCNCc2ccc(Br)c(Br)c2)[nH]c2ccccc12`, the inhibition was -4.13%.

Consider `CCCCCCc1cnc2nc(N)nc(N)c2c1C`, for which the inhibition came to 10.3%.

Consider `COC(=O)c1cccc(CNCc2ccc(-c3ccc(-c4nc5cc(F)ccc5[nH]4)s3)cc2)c1`, for which the inhibition came out at 1.42%.

Consider `c1ccc(CCNc2ccnc(Nc3ccc4[nH]nnc4c3)n2)cc1`, for which the inhibition is 10.8%.

Turning to `COc1cc(F)c2nccc([C@@H](O)CN3CCC(NCc4cc5c(cc4F)OCCO5)CC3)c2c1`, the inhibition was -2.93%.

`CN1CCN(c2ccnc3ccc(NC(=O)Nc4ccc(Cl)cc4)cc23)CC1`: the inhibition is -1.7%.

Consider `CCOC(=O)CCCc1cc(NC2CCN(C)CC2)nc(Nc2ccc(C)cc2)n1`, for which the inhibition is -2.59%.

With `CN(C)CCCOc1ccc(-c2csc(NC(=N)NCc3ccccc3)n2)cc1`, the inhibition was found to be 3.86%.

Consider `CCc1ccc2nc(-c3ccc(F)cc3)nc(SCC(=O)Nc3sc(C)c(C)c3C#N)c2c1`, for which the inhibition was 5.07%.

With `CN1CCCN(c2ccnc3cc4c(cc23)N(C(=O)c2ccc(Cl)cc2)CC4)CC1`, the inhibition was determined as 16.1%.

In the case of `O=C(Nc1cccc(-c2nn3ccccc3c2-c2ccnc(Nc3ccccc3)n2)c1)c1cc(F)ccc1F`, the inhibition was -2.21%.

`CCOc1ccc(C(=O)Nc2nonc2-c2ccc(OC)c(OC)c2)cc1`: the inhibition came out at 0.47%.

As to `CC1CCCN(C(=O)c2cc(-c3ccccn3)nc3c(Cl)cccc23)C1` (stereo not given), the inhibition is 1.25%.

With `CN(C)Cc1ccc(-c2ccc3c(Nc4ccc(Cl)cc4F)ccnc3c2)o1`, the inhibition was determined as 5.24%.

Turning to `COc1ccc(CNCc2cccc(-c3cccc(-c4nc5ccccc5[nH]4)c3)c2)cc1`, the inhibition amounted to 3.04%.

Regarding `CCCCCN1CCC(NS(=O)(=O)c2cccc(C(=O)Nc3ccc(Cl)cc3)c2)CC1`, the inhibition is 2.4%.

As to `COc1cc(CCNCC(O)c2ccc([N+](=O)[O-])c(OCc3ccccc3)c2)cc(OC)c1OC` (stereo not given), the inhibition stood at 0.48%.

For `O=C(Nc1cc(C(F)(F)F)ccc1Cl)c1ccc(Cn2cc(Br)cn2)cc1`, the inhibition is -9.62%.

On to `COc1ccc(NC(=O)Nc2ccc(-c3ccccc3)cc2Cl)cc1N1CCN(C)CC1`, for which the inhibition is 3.58%.

Turning to `CCC1(CC)NC(N)=NC(=N)N1OCc1ccc(Cl)c(Cl)c1`, the inhibition was 4.43%.

In the case of `COc1ccc(-c2ccc(NC(=O)c3cccc(F)c3)cc2)cc1CNC(C)C`, the inhibition is -2.2%.

As to `CCCCCCCc1c(C)nc2c(OC)cccc2c1O`, the inhibition is -0.9%.

Turning to `O=C(CSc1nc2ccccc2c(=O)n1CC1CCCO1)Nc1cc(C(F)(F)F)ccc1Cl` (stereo not given), the inhibition was determined as 6.14%.

In the case of `O=C(C=Cc1ccc(F)cc1)N1CCN(S(=O)(=O)c2ccc(Cl)cc2)CC1`, the inhibition stood at 4.67%.

Take `COc1ccc2c(c1)C(C)(CCCN(C)C)C(=O)N2C` (stereo not given): the inhibition was determined as 2.15%.

For the compound `O=C(Nc1cccc(-c2ccc(-c3nc4ccccc4[nH]3)cc2)c1)c1csnn1`, the inhibition amounted to 0.69%.

Regarding `CN(C)CCNc1ncnc2c1[nH]c1ccc(Br)cc12`, the inhibition was 1.38%.

As to `CCCN(Cc1nnc(-c2ccco2)o1)C(=O)C1CCCN(C(=O)c2ccc(Cl)cc2)C1` (stereo not given), the inhibition was -0.96%.

As for `CCOc1cc(C(=O)NCCN2CCCCC2)ccc1-c1nc2cc(Cl)ccc2[nH]1`, the inhibition worked out at 2.06%.

On to `O=C(NCCN1CCOCC1)c1ccc(N2CCC(Oc3ccc4ccccc4c3)CC2)nc1`, for which the inhibition was 6.12%.

Regarding `COc1ccc(NC(=O)/C=C/c2ccc(-c3ccccc3)cc2)cc1N1CCN(C)CC1`, the inhibition was 0.83%.

Consider `COc1ccc2c(ccc3c2ncc2c(=O)n(-c4ccccc4)[nH]c23)c1`, for which the inhibition is -0.76%.

With `O=C(Nc1ccc(-c2nc3ccccc3[nH]2)cc1)c1ccc(S(=O)(=O)N2CCCCC2)cc1`, the inhibition was found to be 0.68%.

By inhibition is commonly meant the drop in the measured response relative to a control, in per cent.
